Measured values as given in PubChem BioAssay AID504332 (National Center for Advancing Translational Sciences (NCATS), 2011).
About 31,000 (8.9%) of roughly 350,000 compounds were called active. Another 15% or so got no clear call; they are omitted. The full list was thinned out, with actives kept by preference. Values without a mark were called inactive. Calls come from the whole dose curve; as a rule, active = well fitted inhibition curve with a large enough effect; inconclusive = small, poorly fitted or top-dose-only effect; inactive = no such curve, though single readings can be large or run the other way.
% is set by controls: 0 for no effect and ±100 for the full control effect; potency is the fitted concentration of half-maximal effect.
Note: nearly all actives have a fitted effect of over 75% in size.

What follows are compounds tested against Histone-lysine N-methyltransferase EHMT2 (Homo sapiens) (UniProt Q96KQ7) (assay: qHTS Assay for Inhibitors of Histone Lysine Methyltransferase G9a). Settings: G9a H3K9 monomethylation, AlphaScreen, 2 h; series mostly up to 59 µM; activity, negative = inhibition: at the top concentration.
Chain of Histone-lysine N-methyltransferase EHMT2 (Homo sapiens) (Q96KQ7 913-1193 limits assumed): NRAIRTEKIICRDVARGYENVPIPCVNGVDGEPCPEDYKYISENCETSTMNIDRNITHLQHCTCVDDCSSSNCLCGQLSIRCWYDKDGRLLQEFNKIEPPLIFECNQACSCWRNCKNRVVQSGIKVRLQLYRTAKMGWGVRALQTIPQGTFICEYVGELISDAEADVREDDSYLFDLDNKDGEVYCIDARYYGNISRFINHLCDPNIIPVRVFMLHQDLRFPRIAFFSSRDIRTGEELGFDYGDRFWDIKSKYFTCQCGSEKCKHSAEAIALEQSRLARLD
In short: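 AlphaScreen detection with an anti-monomethyl H3K9 antibody quantified product after a 2 h room-temperature reaction containing 500 nM biotinylated H3K9 peptide, 20 µM SAM and 20 nM enzyme, which had been preincubated 15 min with compound.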
With `O=c1c2ccccc2c(-c2ccc(F)cc2)nn1-c1ccc(C(F)(F)F)cc1` the “activity, negative = inhibition” value was 28.6%.
`Cc1ccc(NS(=O)(=O)c2ccc(C)c(NC(=O)COc3ccc4ccccc4c3)c2)c(C)c1` was tested, and the Potency was 35.5 µM (active).
`O=C(Nc1ccc2c(c1)OCO2)C1CC1(Cl)Cl` (centres undefined) was tested, and the activity, negative = inhibition was 2.4% [at 12.7 µM].
For `Cc1ccc(C(=O)NC(=S)Nc2ccc(N3CCOCC3)cc2)cc1`, the Potency was 7.94 µM (active).
For `Cc1ccc(-c2csc(NC(=O)Cn3[nH]c(=O)c4ccccc4c3=O)n2)cc1`, the “activity, negative = inhibition” value was -22.3% [at 102 µM].
In the case of `CC(C)c1ccc(S(=O)(=O)N2CCN(C(=O)CN3C(=O)NC(C)(c4ccccc4)C3=O)CC2)cc1` (centres undefined), the “activity, negative = inhibition” value is reported as 0.311% [at 102 µM].
For `Cc1ccc(Cl)cc1NC(=O)CCS(=O)(=O)c1ccc(Br)s1`, the “activity, negative = inhibition” value was -47.7%.
In the case of `CN(C)CCOC(=O)C(c1ccccc1)C1(O)CCCC1` (centres undefined), the activity, negative = inhibition is reported as 4.21% [at 2.33 µM].
`Cc1ccccc1-c1ccc(C(=O)O)s1` was tested, and the activity, negative = inhibition was 3.48% [at 135 µM].
In the case of `O=C(O)Cc1sc(-c2ccccc2)nc1-c1cccs1`, the “activity, negative = inhibition” value is reported as -42.8% [at 102 µM].
`COc1ccccc1OCC(=O)OCc1cc(-c2ccco2)on1` was tested, and the “activity, negative = inhibition” value was 3.66% [at 12.7 µM].
With `COc1ccc(OCC(=O)Nc2nnc(-c3ccco3)s2)cc1` the Potency was 50.1 µM (active).
With `C=C(C)CNC(=S)N/N=C/c1ccccc1OCC(=O)O` the Potency was 11.2 µM (active).
For `O=C(CN1c2ccccc2S(=O)(=O)c2ccccc21)Nc1cccc(C(F)(F)F)c1`, the “activity, negative = inhibition” value was -10.5%.
For `CN(C)S(=O)(=O)c1cccc(NC(=S)N/N=C/C(=O)c2ccccc2)c1`, the “activity, negative = inhibition” value was 75.6%.
With `O=C(CC1SC(N2CCCC2)=NC1=O)Nc1ccc(C(=O)NCCc2ccc(F)cc2)cc1` (centres undefined) the “activity, negative = inhibition” value was 9.67% [at 0.501 µM].
For `O=C(c1cnc(Cl)c(Cl)c1)N1CCN(S(=O)(=O)c2ccc(F)cc2)CC1`, the “activity, negative = inhibition” value was 1.49% [at 102 µM].
`CCN(CC(=O)Nc1cc(Cl)ccc1C)C(=O)CSCc1ccc(C)cc1` was tested, and the “activity, negative = inhibition” value was -2.36% [at 2.33 µM].
`O=c1o[nH]c(-c2ccccc2)c1N=Nc1c(F)cccc1Cl` was tested, and the Potency was 28.2 µM (active).
For `CCOC(=O)c1c(C)[nH]c(CCC(=O)NCCCN2CCN(c3cccc(Cl)c3)CC2)c1C`, the “activity, negative = inhibition” value was 1.4%.
In the case of `CN(C(=O)COC(=O)Cn1cnc2c1c(=O)n(C)c(=O)n2C)C1(C#N)CCCCC1`, the “activity, negative = inhibition” value is reported as 24% [at 12.7 µM].
With `Cc1cccc(-c2nnc(SCC(=O)N3CCCc4ccccc43)o2)c1` the “activity, negative = inhibition” value was 15.9%.
`COC(=O)c1cc(NC(=O)CCS(=O)(=O)c2cc(Br)cc3c2N(C(=O)C2CC2)CC3)cc(C(=O)OC)c1` was tested, and the “activity, negative = inhibition” value was 0.579%.
In the case of `CC(=O)c1ccc(Oc2cc(C)nc(-n3nc(C)cc3C)n2)cc1`, the “activity, negative = inhibition” value is reported as -3.88%.
`COc1ccc(C(=O)N/N=C2\CCS(=O)(=O)c3ccc(F)cc32)cc1OC` was tested, and the “activity, negative = inhibition” value was 27.4% [at 12.7 µM].
`Cc1ccc(N2C(=O)C3C(c4ccccc4)(C2=O)C3(c2ccccc2)c2ccccc2)cc1` (centres undefined) was tested, and the “activity, negative = inhibition” value was 28.9% [at 12.7 µM].
With `O=C(CSc1nc2[nH]c(=O)[nH]c(=O)c2s1)Nc1cccc(F)c1` the “activity, negative = inhibition” value was 24.5% [at 12.7 µM].
For `CCC(C)(C)n1nnnc1C(c1ccccc1OC)N1CCSCC1` (centres undefined), the “activity, negative = inhibition” value was -7.71%.
In the case of `CCn1c(CNS(=O)(=O)c2ccc(Cl)cc2)n[nH]c1=S`, the Potency is reported as 28.2 µM (active).
In the case of `Cc1ccc(NS(=O)(=O)c2ccc(C(=O)NCCCN3CCOCC3)cc2)cc1`, the “activity, negative = inhibition” value is reported as -22.7% [at 102 µM].
`Cc1ccc(-n2c(SCC(=O)N3c4ccccc4Sc4ccccc43)nnc2-c2ccncc2)cc1` was tested, and the “activity, negative = inhibition” value was -5.41%.
`O=C(CCNC(=O)c1ccc(Br)cc1)NCC(c1ccco1)N1CCCCC1` (centres undefined) gave an activity, negative = inhibition of 19.9% [at 12.7 µM].
For `CCOCC(=O)NCc1ccc2c(c1)cc(C)n2C`, the Potency was 35.5 µM (active).
For `CCc1nn(CC(=O)Nc2cc(C)cc(C)c2)c(=O)c2cc3sccc3n12`, the “activity, negative = inhibition” value was -17.4%.
`CC(C)OC(=O)CN1CCN(c2ccc(Cl)cc2)CC1` was tested, and the “activity, negative = inhibition” value was 1.33% [at 102 µM].
For `CC(C)(C)OC(=O)NCCCCCNC(=O)c1[nH]cnc1C(=O)Nc1nccs1`, the “activity, negative = inhibition” value was 3.9% [at 0.501 µM].
In the case of `Cc1ccc(C)n1-c1nnc(N2CCC(C(=O)NCc3ccc(F)cc3)CC2)s1`, the “activity, negative = inhibition” value is reported as 4.77%.
For `CSc1nn(Cc2cccc(C)c2)c(N)c1S(=O)(=O)c1ccccc1`, the “activity, negative = inhibition” value was -1.54%.
For `COc1ccc2c(CC(=O)OCC(=O)Nc3ccccc3[N+](=O)[O-])coc2c1`, the Potency was 11.2 µM (active).
In the case of `Cn1nccc1C(=O)NC1CCCc2c1cnn2-c1ccccc1F` (centres undefined), the “activity, negative = inhibition” value is reported as 16.6% [at 0.501 µM].
With `O=C(CSc1nc2[nH]ncc2c(=O)n1-c1ccccc1)N1CCCc2ccccc21` the Potency was 8.91 µM (active).
`O=C(CNC(=O)c1cccnc1)N/N=C/c1cc(Br)c(O)c(Br)c1` was tested, and the “activity, negative = inhibition” value was -7.91% [at 102 µM].
In the case of `COc1ccc(Cn2c(=O)n(-c3ccccc3C)c(=O)c3c4c(sc32)CN(C(C)=O)CC4)cc1`, the “activity, negative = inhibition” value is reported as 9.02%.
`CC(C)Oc1ccc(CNC(=O)C2CCN(c3nc4ccccc4n(C)c3=O)CC2)cc1` was tested, and the “activity, negative = inhibition” value was 0.276%.
With `O=C(CSC(=S)N1CCOCC1)c1cc(Br)cc(Br)c1O` the Potency was 79.4 µM (active).
For `O=C(Nc1ncccc1O)c1ccc(S(=O)(=O)N2CCCC2)cc1`, the “activity, negative = inhibition” value was 6.98% [at 12.7 µM].
With `Cc1cc(F)ccc1NC1(c2ccccc2)C(=O)c2ccccc2C1=O` the Potency was 14.1 µM (active).
In the case of `CC(C)c1ccc2oc(=O)cc(CN3CCN(Cc4ccccc4)CC3)c2c1`, the Potency is reported as 50.1 µM (active).
Compound `CCc1ccccc1OCC(=O)Nc1ccc2c(c1)OCCO2` has an activity, negative = inhibition of -6.66% [at 102 µM].
`CCOC(=O)c1cc2c(=O)n3ccccc3nc2n(CC2CCCO2)c1=NC(=O)c1ccccc1F` (centres undefined) was tested, and the “activity, negative = inhibition” value was 10.2%.
In the case of `COc1ccc(C(=O)NCc2nnc(SCCOc3ccccc3)n2C)cc1`, the “activity, negative = inhibition” value is reported as 13.9% [at 12.7 µM].
`O=C(O)CCCn1cc(NC(=O)COc2cccc(Cl)c2)cn1` was tested, and the “activity, negative = inhibition” value was 6.71% [at 102 µM].
In the case of `Cc1ccccc1OCC(=O)NNC(=O)c1ccc(-n2cncn2)c([N+](=O)[O-])c1`, the “activity, negative = inhibition” value is reported as 21.2% [at 102 µM].
`COC(=O)N1CCC2(CCCN(Cc3ccccc3OC)C2)CC1` was tested, and the “activity, negative = inhibition” value was 2.95% [at 12.7 µM].
With `CCc1ccc(NC(=O)C2CCCN2S(=O)(=O)c2ccc3nc(-c4ccccc4)[nH]c3c2)cc1` (centres undefined) the “activity, negative = inhibition” value was -30.7%.
With `O=C(NCCc1ccccc1)C(=O)NCC(c1ccco1)S(=O)(=O)c1ccccc1` (centres undefined) the “activity, negative = inhibition” value was -6.5%.
`CCOc1ccccc1/C=c1\sc2nc(-c3ccco3)nn2c1=O` was tested, and the Potency was 35.5 µM (active).
With `C=CCn1c(CNC(=O)c2ccco2)nnc1SCC(=O)c1ccc(OC)cc1` the “activity, negative = inhibition” value was 12.4% [at 102 µM].
`CNS(=O)(=O)c1cccc(C(=O)OCCCC(=O)c2ccccc2)c1` showed an activity, negative = inhibition of -6.99% [at 12.7 µM].
For `CC1=CC2=NC(=O)/C(=C/c3coc4ccccc4c3=O)C(=N)N2O1`, the Potency was 44.7 µM (active).
With `Cc1cccc(N2CCN(C(=O)c3cccc(S(=O)(=O)N4CCc5ccccc5C4)c3)CC2C)c1` (centres undefined) the “activity, negative = inhibition” value was 1.73% [at 102 µM].
`CCOc1ccc(OCC)c(NC(=O)c2c(C)nn(-c3ccccc3)c2-n2cccc2)c1` was tested, and the “activity, negative = inhibition” value was -4.07%.
In the case of `Cc1ccccc1C(=O)NCC(c1ccco1)N1CCc2ccccc21` (centres undefined), the activity, negative = inhibition is reported as 12% [at 2.33 µM].
In the case of `CCOc1ccc(S(=O)(=O)NCCC(=O)NCC2CCCO2)cc1` (centres undefined), the “activity, negative = inhibition” value is reported as 28.8% [at 12.7 µM].
